# ChEMBL document CHEMBL3988442, “University of Dundee, Small-Polar-MMV Screening Library” (2021)
# Screen size: about 69,000 compounds; about 1,000 (1.4%) showed an effect of 50% or more. This excerpt belongs to a sample that is enriched for strong results.
# System: Leishmania donovani
# Assay: Leishmania intramacrophage assay
# Format: functional, organism-based
# Set-up: scale not given: in the data most compounds retested in dose-response had high values
smiles,measurement,setting,value
O=C(NC1CC1)C1CCc2nnc(-c3cccc(C(F)(F)F)c3)n21 (centres undefined),Percent Effect,"30.3 µM, […]",10.31%
O=C(CCn1ccc2cc(Br)ccc21)NC[C@@H]1CCCN2CCCC[C@H]12,Percent Effect,"30.3 µM, […]",94.12%
CN(Cc1ccccn1)C(=O)[C@H]1CO[C@H]2CCN(CC3CC3)C[C@H]2C1.O=C(O)C(F)(F)F.O=C(O)C(F)(F)F,Percent Effect,"30.3 µM, […]",67.47%
COc1ccccc1Cc1cncc(N2CC(C(=O)O)C2)n1.Cl,Percent Effect,"30.3 µM, […]",35.18%
CN1CCCN(C(=O)c2csc(-c3ccc(C(F)(F)F)cc3)n2)CC1,Percent Effect,"30.3 µM, […]",-34.88%
OCc1c(Cl)ncn1-c1ccccc1,Percent Effect,"30.3 µM, […]",61.75%
CN(C)c1ncc(-c2cc(C(=O)N3CCCC3)n(CC3CC3)c2)cn1,Percent Effect,"30.3 µM, […]",-11.64%
COC1COC2(CCN(C(=O)c3cocn3)CC2)C1 (centres undefined),Percent Effect,"30.3 µM, […]",-1.503%
NC(=O)C1CCCN(S(=O)(=O)c2cnn(-c3ccccc3)c2)C1 (centres undefined),Percent Effect,"30.3 µM, […]",13.13%
CCn1ncc(-c2cc(C(F)(F)F)nc(N3CCC(N)CC3)n2)c1C,Percent Effect,"30.3 µM, […]",100.6%
Cc1cc(C)cc(C(=O)NCCS(=O)(=O)N2CCSCC2)c1,Percent Effect,"30.3 µM, […]",-32.85%
Cc1nnc([C@@]23CCO[C@@H]2CCN(S(C)(=O)=O)C3)o1,Percent Effect,"30.3 µM, […]",-7.004%
COc1ccc(F)cc1C(C(=O)O)N1CCCN(C2CCCC2)CC1 (centres undefined),Percent Effect,"30.3 µM, […]",27.32%
CCCc1noc(C2CCN(S(=O)(=O)c3cccs3)CC2)n1,Percent Effect,"30.3 µM, […]",12.47%
Cc1ccccc1CC1(CO)CCCN(c2ncncc2C(C)C)C1 (centres undefined),Percent Effect,"30.3 µM, […]",60.98%
CCC(CNc1ncnc2oc(C)nc12)Cc1ccccc1 (centres undefined),Percent Effect,"30.3 µM, […]",45.54%
COc1cccc(C(O)CN2CCN(C(=O)CCC(C)C)CC2)c1 (centres undefined),Percent Effect,"30.3 µM, […]",-26.89%
CCCC(C#N)NC(=O)Cc1csc(CC)n1 (centres undefined),Percent Effect,"30.3 µM, […]",15.43%
O=C(O)C1CN(c2cncc(Cc3ccccc3)n2)C1,Percent Effect,"30.3 µM, […]",57.22%
O=C(c1ccc(-c2ccccc2)[nH]c1=O)N1CCN(C2CC2)CC1,Percent Effect,"30.3 µM, […]",25.14%
O=C(O)C(F)(F)F.O=C(O)C(F)(F)F.O=C(c1cccnc1)N1CCC[C@]2(C[C@H](Oc3ncccc3F)CO2)C1,Percent Effect,"30.3 µM, […]",55.01%
CCn1ccnc1CN(C)c1nc(-c2ccc(Cl)cc2)nc2c1CNC2,Percent Effect,"30.3 µM, […]",20.89%
Cc1ccsc1CN(c1nc(CCN)nc2ccccc12)C1CC1,Percent Effect,"30.3 µM, […]",40.33%
COCCN1C[C@H]2CC[C@@H]1CN(Cc1cc(=O)c3cc(C)ccc3[nH]1)C2,Percent Effect,"30.3 µM, […]",38.8%
Cc1nc(C(=O)N(C)CC2CCCO2)nn1-c1ccccc1C(C)C (centres undefined),Percent Effect,"30.3 µM, […]",0.9975%
Cc1c(C)n(Cc2ccccn2)c2nc3c(c(N)c12)CCCCC3,Percent Effect,"30.3 µM, […]",38.18%
CCOCC1CN(C(=O)Cc2ccsc2)Cc2ccnn2C1.O=C(O)C(F)(F)F (centres undefined),Percent Effect,"30.3 µM, […]",51.92%
Nc1nnc(CCNC(=O)c2cccc(C3CCCNC3)c2)s1 (centres undefined),Percent Effect,"30.3 µM, […]",5.236%
CCC(OC)C(=O)NCc1cc2n(n1)CCCN(C1CCCCC1)C2 (centres undefined),Percent Effect,"30.3 µM, […]",1.469%
Cc1noc(C)c1C(=O)N(C)C(C)c1cccnc1 (centres undefined),Percent Effect,"30.3 µM, […]",-5.434%
Cc1nnc(CCNC2CCN(c3ncnc4c(C)csc34)CC2)s1,Percent Effect,"30 µM, 30.03 µM",49.19%
C[C@H](NC(=O)c1cnc(-c2ccccc2)nc1O)C(N)=O,Percent Effect,"30.3 µM, […]",12.89%
Cc1cc(N2CCC(N(C)C(=O)c3ccccc3F)CC2)nc(C)n1,Percent Effect,"30.3 µM, […]",35.99%
Cc1noc([C@H]2C[C@@H]3CCN(C(=O)C4CCOCC4)C[C@H]3O2)n1,Percent Effect,"30 µM, 30.03 µM",-8.466%
CSc1nccc(N2CCC3(CCCN(Cc4ccc(F)cc4)C3)C2)n1 (centres undefined),Percent Effect,"30.3 µM, […]",14.67%
Cc1cn2c(n1)C(CNCC1=Cc3cc(Cl)ccc3OC1)CCC2 (centres undefined),Percent Effect,"30.3 µM, […]",69.51%
Cc1cn2c(n1)C(CNCC1=Cc3ccccc3OC1)CCC2 (centres undefined),Percent Effect,"30.3 µM, […]",8.139%
Cc1cn2c(n1)C(CNCc1ccc(C)s1)CCC2 (centres undefined),Percent Effect,"30.3 µM, […]",-5.269%
CCc1ocnc1C(=O)N1CCCC(n2nc(C)nc2C)C1 (centres undefined),Percent Effect,30 µM,15.71%
NC(=O)c1cn[nH]c1C1CCCN1C(=O)COc1ccccc1 (centres undefined),Percent Effect,"30.3 µM, […]",17.94%
CC(NC(=O)CCCc1nc(C(C)(C)C)no1)c1ccccn1 (centres undefined),Percent Effect,30 µM,-2.756%
Cc1nc(CN2C(=O)CC[C@@H]3[C@H]2CCN3C2CCOC2)cs1.O=C(O)C(F)(F)F (some centres undefined),Percent Effect,"30.3 µM, […]",-26.48%
COC(=O)C(NC(=O)COC1CCCC1)c1cc(F)ccc1F (centres undefined),Percent Effect,"30 µM, 30.03 µM",54.06%
COC(=O)C(NC(=O)CC(C)C)c1cc(F)ccc1F (centres undefined),Percent Effect,30 µM,17.07%
COC(=O)C(NC(=O)C1CCCC1)c1cc(F)ccc1F (centres undefined),Percent Effect,30 µM,13.67%
O=C1CC2(CCCCN2C(=O)c2ccsc2)CN1CC1CC1 (centres undefined),Percent Effect,"30 µM, 30.03 µM",15.53%
Cc1cnn(CC(=O)Nc2cc(-n3nnnc3C3CC3)ccc2F)c1,Percent Effect,"30.3 µM, […]",1.472%
Cc1nn(C)c2nc(N3CCCCC3c3nccs3)sc12 (centres undefined),Percent Effect,"30.3 µM, […]",21.88%
Cc1nn(C)c2nc(N3CCCCC3c3ccc(F)cc3)sc12 (centres undefined),Percent Effect,"30.3 µM, […]",66.72%
Cc1nn(C)c2nc(N3CCCC3c3nccs3)sc12 (centres undefined),Percent Effect,"30.3 µM, […]",4.253%
CCC(C)NC(=O)c1cc(Br)c2c(c1)OCCO2 (centres undefined),Percent Effect,30 µM,30.6%
COCCN1CCc2c(c(COc3cccnc3)nn2C)C1.O=C(O)C(F)(F)F.O=C(O)C(F)(F)F,Percent Effect,"30.3 µM, […]",24.9%
Cn1nc(COc2cccnc2)c2c1CCN(Cc1ccco1)C2.O=C(O)C(F)(F)F.O=C(O)C(F)(F)F,Percent Effect,"30.3 µM, […]",17.65%
Cn1nc(COc2cccnc2)c2c1CCN(CC1CC1)C2.O=C(O)C(F)(F)F.O=C(O)C(F)(F)F,Percent Effect,"30.3 µM, […]",98.75%
